# CendR NRP1 mod: modulators of CendR peptide binding to NRP-1, primary screen, biochemical, fluorescence polarization, uHTS; FAM-RPARPAR peptide binding to NRP-1; inhibition, % at 25 µM; 360,000 tested, 0.85% active; Neuropilin-1 (Homo sapiens), O14786;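 active means inhibition or corrected inhibition above about 18%, plus a signal ratio from 0.5 to 1.5, limit read from the data, passing the limit was not always enough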
# CTSL1 counter: Fasciola hepatica cathepsin L1 inhibitors, primary screen, counter-screen for PFM18AAP inhibitor project, biochemical, QFRET, fluorogenic peptide substrate | inhibition, % at 5.96 µM | recombinant F. hepatica cathepsin L1, Z-Leu-Arg-MCA fluorescence | AID 1906, 2009 | 300,000 tested, 0.49% active;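 active means inhibition above the mean of all tested compounds plus 3 SD, set per screening campaign, cut at about 17% in these data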;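 further: 0% = plate median of test compound wells and 100% = 1 µM Z-Phe-Ala-diazomethylketone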
# PHOSPHO1 inh: PubChem AID 1565; recombinant PHOSPHO1, absorbance phosphatase assay; inhibition, % at 13.3 µM; 290,000 tested, 1.1% active; in the data active means inhibition above about 60%
# TPT1 inhibitor: Candida albicans TPT1 enzyme inhibitors, primary screen, biochemical, fluorescence polarization | recombinant caTPT1, FP RNA substrate dephosphorylation | inhibition, % at 5 µM | 300,000 tested, 0.81% active | AID 1962, 2009;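 active means inhibition above the mean of all tested compounds plus 3 SD, set per screening campaign, cut at about 24% in these data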;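 further: plate controls were DMSO alone for no effect and ferristatin control at 100 nM for full effect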
# HNF4A DNA FP: change in binding of human HNF4A to DNA, primary screen, biochemical, fluorescence polarization, FITC-DNA; 1 h; activity change, % at 10 µM; 360,000 tested, 0.3% active; AID 1224865, 2016; Hepatocyte nuclear factor 4-alpha (Homo sapiens), P41235; in the data active means activity change above about 30%, passing the limit was not always enough
# Rpn11 block: Rpn11 (PSMD14) deubiquitinase inhibitors, primary screen, biochemical, fluorescence polarization, uHTS | human 26S proteasome, Ub4-pepOG fluorescence polarization; 20S core pre-blocked with epoxomicin | inhibition, % at 20 µM | 360,000 tested, 0.59% active | AID 588493, 2011;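 active means inhibition at 20 µM, scaled to each plate's controls, above about 33%, limit read from the data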
# Target sequence (O00487 whole entry, looked up): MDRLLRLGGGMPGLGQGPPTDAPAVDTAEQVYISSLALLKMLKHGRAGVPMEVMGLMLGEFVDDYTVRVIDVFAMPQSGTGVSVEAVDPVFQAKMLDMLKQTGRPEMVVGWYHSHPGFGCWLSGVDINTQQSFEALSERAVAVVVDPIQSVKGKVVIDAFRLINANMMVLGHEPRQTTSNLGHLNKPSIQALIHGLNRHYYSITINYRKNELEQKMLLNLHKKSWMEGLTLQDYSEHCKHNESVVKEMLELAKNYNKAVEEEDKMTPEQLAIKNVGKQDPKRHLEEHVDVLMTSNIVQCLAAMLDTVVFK
# * marks the source's active call; other numbers are inactive results; . = no result shown. The list is not random: actives were taken first. Their share in the collection is about 3.3%.
SMILES,CendR NRP1 mod,CTSL1 counter,PHOSPHO1 inh,TPT1 inhibitor,HNF4A DNA FP,Rpn11 block
O=C(/C=C/c1ccco1)NC1CCCC1,3,59*,12,4,2,-6
COC(=O)CNC(=O)COC(=O)c1ccc(OC)c([N+](=O)[O-])c1,-2,-7,-6,0,2,-8
NC(=O)c1cc2cc(Cl)ccc2oc1=O,0,0,-4,0,6,9
CC(C)(C)CNC(=O)C1(C)CCN1C(=O)Cc1ccc(C(C)(C)C)cc1 (centres undefined),33*,.,.,.,-5,-2
Cc1ccc(/C=C/C(=O)NCc2cccs2)cc1,-8,5,5,3,-4,0
COc1cc([N+](=O)[O-])cc(/C=N/N(CCC#N)C(C)=O)c1O,7,2,24,4,5,2
Cc1nnc(SCC2=C(C(=O)O)N3C(=O)C(NC(=O)c4cccc(F)c4F)C3SC2)s1 (centres undefined),-19,29*,-10,1,1,0
Cc1ccc(C(=O)OCC(=O)Nc2ccc3c(c2)OCO3)o1,-9,-4,4,-5,1,-2
CC(C)CCNC(=O)C1CCN(C(=O)N(C)C)CC1,-1,0,-2,-1,-3,-14
Cc1ccccc1CNC(=O)Nc1cccs1,13,3,-52,-2,0,6
C=CCNC(=O)C1CC2Cn3c(nc4cc5ccccc5cc43)C2N1C (centres undefined),19*,-1,16,2,1,4
Cc1ccc(-c2nnc(SCc3nc4ccccc4[nH]3)n2Cc2ccco2)cc1,1,2,94*,-3,-1,2
CN(C)CCNc1cccc2sc3ccc(O)cc3c(=O)c12,-53,.,.,.,27,38
Cc1ccc(NS(=O)(=O)c2cccc(C(=O)Nc3cc(C)on3)c2)cc1,-2,-2,1,0,1,-1
Cc1ccsc1C(=O)OCC(=O)Nc1c(C)n(C)n(-c2ccccc2)c1=O,5,-7,-5,3,4,-2
CC(C)Oc1cccc(C(=O)C2CCCN(Cc3cccn3-c3ccccn3)C2)c1 (centres undefined),3,-1,15,-1,-1,3
CCC(C)NC(=O)c1cnn2c1NC(c1cccs1)CC2C(F)(F)F (centres undefined),22*,4,8,4,1,6
Cc1ccccc1Nc1nnc(SCc2cc([N+](=O)[O-])cc3c2OCOC3)s1,3,4,90*,-3,2,0
O=C(NC1CCCCC1)C(c1ccc(F)cc1)N(C(=O)Cc1ccsc1)c1ccc(F)cc1 (centres undefined),-6,0,-11,-2,-2,4
CNC(=S)N1N=C(c2ccc(Br)cc2)CC1c1ccc(N(C)C)cc1 (centres undefined),32*,6,57,11,0,0
Cn1c(COc2cccc3cccnc23)nnc1SCC(=O)O,12,-2,35,-5,-1,-4
COc1cccc(N2CN(C3CCCCC3)CNC2=S)c1,-6,-5,16,1,1,0
CCOc1ccc(NC(=O)C(=O)NCc2ccncc2)cc1,2,0,68*,1,0,-4
CCOc1cc(OCC)cc(C(=O)N2CCC[C@@H]2C(=O)N2CCC[C@@H]2C(=O)NCc2ccccc2Cl)c1,-11,.,.,.,0,.
O=C(O)c1ccc(NC2=C/C(=N/S(=O)(=O)c3cccs3)c3ccccc3C2=O)cc1,42*,.,.,.,2,1
SMILES,CendR NRP1 mod,CTSL1 counter,PHOSPHO1 inh,TPT1 inhibitor,HNF4A DNA FP,Rpn11 block
CC1=NN(C(N)=S)C(=O)C1N=Nc1c(Br)cc(Br)cc1Br (centres undefined),-4,2,44,0,-2,-1
Cc1ccc(-n2c(C)cc(/C=N/NC(N)=S)c2C)cc1,4,31*,18,-2,4,7
CCC(Sc1nc(C)cc(C)n1)C(=O)NC1=NN=C(c2ccc(C)cc2)CS1 (centres undefined),-7,1,104*,1,11,6
COC[C@H]1CCCN1c1ccc2c(c1)O[C@@H](COCc1ccccc1)CN([C@H](C)c1ccccc1)S2(=O)=O,1,.,.,.,-3,.
NS(=O)(=O)c1ccc(OC(=O)CNC(=O)OCc2ccccc2)cc1,-1,3,.,-3,1,0
O=C1NC[C@@H](CCCCN2CCN(Cc3ccccc3)C(=O)C2=O)N(Cc2ccccc2)C1=O,-10,.,.,.,-1,.
Cn1cc(C(=O)c2ccc(Cl)cc2Cl)cc1C(=O)N/N=C(\N)COc1ccccc1,36*,3,-54,-2,2,-8
COc1ccc(NC(=O)C[C@H]2C(=O)N(c3ccccc3)C[C@@H]2CSC)cc1,-5,.,.,.,2,-2
CCC1(O)C(=O)OCc2c1cc1n(c2=O)Cc2cc3cc(O)ccc3nc2-1 (centres undefined),45*,.,.,.,-73,-137
Cc1ccc(C#N)c(SCc2ccccc2F)n1,8,4,16,-2,0,3
COc1ccccc1NS(=O)(=O)c1cc(-c2cnc(C3CC3)o2)ccc1C,22*,0,-11,2,0,0
O=C1C=C(c2ccc(F)c(Cl)c2)C[C@@H](c2ccc(F)cc2)C1,24*,.,.,.,-4,4
CCOC(=O)C1=C(CSc2nc3c(cc2C#N)CN(C)CC3)OC(N)=C(C#N)C1c1ccc(F)cc1 (centres undefined),-63,-1,67*,9,3,-12
COc1cc(/C=C/C(=O)NCCc2ccc(S(N)(=O)=O)cc2)ccc1OCC#N,-2,2,20,-1,1,3
CN(C)/N=C/c1ccc(Sc2ccc([N+](=O)[O-])cc2[N+](=O)[O-])o1,33*,1,2,1,4,4
Cc1ccc(N2/C(=N/c3nc(C)cc(C)n3)NC(=O)CC2C(=O)O)cc1 (centres undefined),-7,-2,3,-3,-3,-4
CC(=O)Nc1cccc(-c2cnc(NC(C)=O)cn2)c1,10,.,.,.,-3,-6
Cc1ccc(Nc2nc3ccccc3c(=O)s2)cc1C,13,1,-3,0,1,0
CN(C)c1ccc(/C=N/Nc2ccc(-n3ccnc3)nn2)cc1,8,6,86*,1,1,-8
CC(=O)N(CCC(c1ccco1)C(C)C)Cc1ccc(OC(C)C)cc1 (centres undefined),-6,17*,28,5,1,8

# Assay outcomes as filed in PubChem BioAssay.
